Screens deposited in PubChem by several laboratories.
An excerpt weighted towards active compounds, which were near 2.9% of everything screened.
KKLEB cytotox – counter-screen for CF NF-kB inhibitors: cytotoxicity | hit rate 0.36% among 360,000 | activity change (cytotoxicity), % at 5 µM | AID 602141 | KKLEB CF airway cells viability, ATPlite luminescence, overnight; active compounds read low; cells stimulated with P. aeruginosa culture filtrate;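 active = corrected activity change at or below -50% at 5 µM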
HIF-2a inh – inhibitors of HIF-2a. 786-0 RCC cells HIF-2a reporter, luciferase luminescence, overnight. AID 624352. hit rate 0.72% among 360,000. inhibition, % at 18.8 µM;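 active = inhibition of the luminescence signal of 40% or more relative to plate controls, in a single-dose primary screen at 18.75 µM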
Shn3 3UTR inh – inhibitors of Schnurri-3 3'UTR reporter in osteoblasts. Clone20 osteoblast Shn3 3'UTR firefly luciferase, 24 h. inhibition, % at 12.5 µM. hit rate 0.52% among 360,000;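 active = mean inhibition of at least 75% with every replicate also reaching 75%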
LMP1 NFkB inh – reduces LMP1-driven NF-kappaB luciferase signal; LMP1-induced NF-kappaB luciferase reporter cells, luminescence; inhibition, % at 12.5 µM; hit rate 0.69% among 350,000; in the data active = inhibition above about 41%
CF NFkB inh – inhibitors of cystic fibrosis induced NF-kB | inhibition, % at 5 µM | hit rate 0.86% among 360,000 | AID 588850 | KKLEB NF-kB-GFP reporter, PAF-induced, GFP fluorescence overnight;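 active = at least 50% inhibition at 5 µM, scaled per plate between neutral and stimulator controls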;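 note: PAF is a Pseudomonas aeruginosa culture filtrate used as stimulus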
Peg3 prom inh – inhibitors of Peg3 promoter; HeLa PEG-Prom luciferase reporter, luminescence, overnight; inhibition, % at 20 µM; hit rate 1.7% among 360,000; AID 588405;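 active = inhibition of at least 50% at 20 µM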
Hits are given with their value; i = inactive; nt = no result given.

SMILES	KKLEB cytotox	HIF-2a inh	Shn3 3UTR inh	LMP1 NFkB inh	CF NFkB inh	Peg3 prom inh
O=c1c2ccccc2sc2c(CO)ccc(NCCN3CCCCC3)c12	i	55	i	i	i	88
COc1ccc(-n2nc3c(c2NC(=O)CCl)CSC3)cc1	i	i	i	i	i	i
CCOCCCNC(=O)/C(C#N)=C/c1ccc([N+](=O)[O-])o1	i	i	98	i	i	101
CN1CCN(Cc2nc3ccccc3c(=O)n2Cc2nc(-c3ccc([N+](=O)[O-])cc3)cs2)CC1	i	i	i	i	i	72.3
NC(=O)c1sc2nc3c(c(-c4cccnc4)c2c1N)CCC3	i	i	i	i	i	i
OC(CNCCc1ccc(Cl)cc1)COc1cc(Cl)ccc1Cl (centres undefined)	i	i	i	i	i	103.9
O=Nc1ccc(O)c2ncccc12	-51	i	86	i	72	76
C#CC[N+]1(CC#Cc2cccc(C)c2)CCCCC1	i	i	i	i	i	i
O=C(NC(c1ccc(-c2ccccc2)cc1)c1cnccn1)C1CCN(CCOc2ccc(F)cc2)CC1 (centres undefined)	i	i	i	nt	i	50.0
COc1ccc(S(=O)(=O)N2CCN(CC(=O)Nc3cccc(OC)c3)CC2)cc1	i	i	i	56	i	i
O=C(Nc1ccc(Cl)c(S(=O)(=O)N2CCOCC2)c1)c1ccc(OCC2CCCO2)cc1 (centres undefined)	i	i	i	i	i	103
Cc1onc(C(=O)NN)c1C(=O)Nc1ncc(C(F)(F)F)cc1Cl	i	i	i	i	i	i
CC(C)n1c(SCc2cc(=O)[nH]c3ccccc23)nc2c1c(=O)n(C)c(=O)n2C	i	i	i	i	i	i
NS(=O)(=O)c1ccc(NC2=CC(=O)C(=O)c3ccccc32)cc1	i	i	i	i	94	i
COC(=O)CC1(c2cccc3ccccc23)C(=O)c2ccccc2C1=O	i	78	i	i	i	i
CCCCc1ccc(NC(=O)C(=O)NCCN2CCN(Cc3ccc([N+](=O)[O-])cc3)CC2)cc1	i	i	94	i	i	i
O=C(O)CCC(NC(=S)Nc1ccccc1)C(=O)O (centres undefined)	i	i	i	i	i	i
Cc1[nH]n(-c2ccccc2)c(=O)c1C(C[N+](=O)[O-])c1ccc(Br)cc1 (centres undefined)	i	i	i	i	i	102.8
COc1ccc(NC(C)=O)c(C)c1	i	i	i	i	i	i
Cn1nc(C(=O)Nc2nc(-c3ccccn3)cs2)c2ccccc2c1=O	i	i	i	i	i	i
Cn1cccc1C(=O)NC(=O)COC(=O)CCNS(=O)(=O)c1cccc(C(F)(F)F)c1	i	i	i	i	i	i
COCC(=O)N1CCC(Oc2ccc(C(=O)N3C[C@H]4CC[C@H]3C4)cc2)CC1	i	i	i	65	i	i
Cc1cc([N+](=O)[O-])ccc1NC(=O)c1ccco1	i	i	i	i	i	i
Cc1cc(Br)ccc1SCC(=O)OCC(O)=C(C#N)c1nc2ccccc2[nH]1	i	i	i	i	i	66.5
Cc1nc2ccccc2cc1C(=O)N(C)Cc1ccccc1	i	i	i	i	i	i
SMILES	KKLEB cytotox	HIF-2a inh	Shn3 3UTR inh	LMP1 NFkB inh	CF NFkB inh	Peg3 prom inh
CC1(C)O[C@@H]2C[C@H]3[C@@H]4CCC5=CC(=O)CC[C@]5(C)[C@@]4(F)[C@@H](O)C[C@]3(C)[C@]2(C(=O)CCl)O1	i	i	i	i	77	i
O=C(CN(c1ccc(Br)cc1)S(=O)(=O)c1ccc(Cl)c([N+](=O)[O-])c1)NCCc1ccccc1	i	i	i	i	i	65
CC(C)C[C@H](N)c1nnc(S(=O)(=O)Cc2cccc(F)c2)o1	i	i	i	i	i	67
O=C(CN1C(=O)C2C3C=CC(C3)C2C1=O)NCCC1=CCCCC1 (centres undefined)	i	i	i	76	i	i
CN(CC(=O)Nc1ccccc1Cl)C(=O)COC(=O)c1ccc(S(=O)(=O)C(F)F)cc1	i	i	i	i	i	i
COc1cc(NC(=O)c2ccccc2)ccc1NC(=O)c1cc2ccccc2o1	i	i	i	i	i	i
O=C(CSc1ncnc2c1nnn2Cc1ccccc1)NC1CCCC1	i	i	i	i	i	i
Cc1oc2c(c1C(=O)c1ccccc1)C(=O)C(=O)c1ccccc1-2	i	88.0	i	94.2	88.5	107.8
C[C@]12C(=O)N(c3ccc(C(F)(F)F)cc3)C(=O)N1[C@H]1c3ccccc3OC[C@@H]1[C@H]2c1ccccc1	i	i	i	i	60	i
CC#Cc1cc2c(cc1O)CCC1C2CCC2(C)C(O)CCC12 (centres undefined)	i	i	i	i	i	i
CC(C)CCNCC(O)CON=C1c2ccccc2-c2ccccc21 (centres undefined)	i	i	i	i	i	107.2
COc1c(Cl)cc(Br)c(OC)c1C(=O)NC(=O)Nc1nc(C)cc(C)n1	i	i	i	i	i	i
Cc1c(C(=O)Nc2ccc(F)c(F)c2)oc2ccc(S(=O)(=O)N3CCCCC3)cc12	i	i	i	i	i	64
NC(=O)/C=C/C(=O)Nc1ccc(Cl)cc1	i	i	i	i	i	63
O=C1c2cc(Cl)ccc2-c2c(O)cc(Cl)cc21	i	i	i	i	i	75
COC(=O)CC1(c2ccccc2)C(=O)c2ccccc2C1=O	i	i	i	i	i	i
O=C(NC1CCCCC1)N1CCN(c2ncccn2)CC1	i	i	i	i	i	i
Cc1cc(N2CCCC2)nc2ccc(NC(=S)NCCCN3CCC(C)CC3)cc12	i	i	i	i	i	98.4
CC1CCCN(C(=O)C2CCN(S(=O)(=O)c3cccs3)CC2)C1 (centres undefined)	i	i	i	i	i	i
O=C1NC[C@H](c2ccccc2)OC(=O)[C@H](Cc2ccc(F)cc2)C/C=C\C[C@H]1CC(=O)N(CCO)Cc1ccccc1	-86.4	i	i	i	102.5	54.1
Cc1ccc(C(=O)Nc2cccc(C(=O)O)c2)cc1S(=O)(=O)N1CCCCC1	i	i	i	44.1	i	i
COc1ccc(/C=N/n2c(=O)[nH]c3c([nH]c4ccc(F)cc43)c2=O)cc1CN1CCCCC1	i	i	i	i	i	i
Cc1ccc(C(=O)NCCNc2nc3cc(C)c(C)cc3cc2C)cc1	i	i	i	i	i	61
O=C(/C=C/c1ccccc1[N+](=O)[O-])c1ccc(F)cc1	i	i	i	i	i	107
O=C(NC(c1ccc(Cl)cc1)c1cccnc1)C1CCN(CCOc2ccc(Cl)cc2Cl)CC1 (centres undefined)	i	i	i	nt	i	62.5
CSc1nc2nc3c(c(=O)n2[nH]1)CCCC3	i	i	i	i	i	i
CCOC(=O)C1=C(c2ccccc2)NC(N)=NC1c1ccc(OCc2ccc(Cl)cc2)c(OC)c1 (centres undefined)	i	i	i	i	i	110
COc1cccc(N=Nc2ccc(O)c3ncccc23)c1	-81	i	i	69	100	i
NS(=O)(=O)c1ccc(NC(=O)c2cc(=O)c3ccccc3o2)cc1	i	i	i	i	i	i
O=C(NCCCN=C1NS(=O)(=O)c2ccccc21)c1ccc(F)cc1	i	i	i	i	i	i
